Measurements reported in PubChem BioAssay (NCI).
Where “and” joins values, the source holds several entries; their conditions need not be identical. Equal values may be shown once. About 83,000 compounds went through this panel and 20% of them were active in at least one assay; those are over-represented in the sample as a whole.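 Assay: single dose, 48 h. Readout: percent growth (0 = no net growth; negative = cell death). Active: <10.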 Calls of active or inactive are those of the source.

tested on: HL-60(TB) leukemia; assay: NCI-60 one-dose screen, 48 h (100 = growth as untreated, 0 = no growth, -100 = all killed); conditions: 10 µM unless noted

SMILES	growth
CC(C)c1ccc(NC(=O)Nc2ccc(NC(=O)CCCC(=O)NOCc3ccccc3)cc2)cc1	17.9% (inactive)
CCN(CC)C(=O)O/N=C(/C)c1ccccc1	95.5% (inactive)
O=C1NC(=S)NC(=O)C1=Cc1cccc(C=C2C(=O)NC(=S)NC2=O)c1	101% (inactive)
CC(C)(C)c1cc(C(=O)Nc2ccc(C(=O)NCCN)cc2)cc(C(C)(C)C)c1	-68.4% (active)
O=C(/C(=C\c1ccc([N+](=O)[O-])cc1)S(=O)Cc1ccc(Cl)cc1)c1ccc(Cl)cc1 (configuration not stated)	59.4% (inactive)
Cc1nn(-c2ccccc2)c2nc(C)n(-c3ccc(Br)cc3)c(=O)c12	-5.26% (active)
N#Cc1c(-c2ccccc2)cc(-c2ccccc2)n(CCCCCC(=O)Nc2ccccc2N)c1=O	2.68% (active)
COCCNC(C(=O)c1ccccc1)c1ccccc1 (configuration not stated)	103% (inactive)
CCCCCCCCCCCCCCCCCCNC(=S)N/N=C/c1ccc(OC)c(OC)c1	73.6% (inactive)
N#Cc1cccc(/C=C(/C(=O)c2ccccc2)c2ccccc2)c1	43.7% (inactive)
CCCNc1nc(SC)nc(-c2cccc(N)c2)c1C#N	98.9% (inactive)
C=CCSc1nc2ccccc2cc1/C=N/O	92.1% (inactive)
COC1(OC)N=C(N)C2(C#N)C3(C(=O)Nc4ccccc43)C12C#N (configuration not stated)	72.5% (inactive)
O=[N+]([O-])c1ccc(-c2nc(N3CCOCC3)c3c4c(sc3n2)CCCC4)cc1	92.2% (inactive)
O=C(O)c1cc(=O)[nH]c(=O)[nH]1	109% (inactive) and 106% (inactive)
O=C(NCCNc1nccc(-c2c(-c3cccc(O)c3)nc3sccn23)n1)c1cccc(C(F)(F)F)c1	95.5% (inactive)
O=C(/C(=C/c1ccc([N+](=O)[O-])cc1)SCc1ccc(F)cc1)c1ccc(Cl)cc1	64.2% (inactive)
CC(=O)NC1C(O[C@H]2C[C@H]3[C@@H]4CC=C5C[C@@H](O)CC[C@]5(C)[C@H]4CC[C@]3(C)[C@H]2[C@H](C)C(=O)CCC(C)C)OCC(O)C1O (some centres not stated)	10.1% (inactive)
COc1cc2nc(N3CCN(C(=O)C4COc5ccccc5O4)CC3)nc(N)c2cc1OC (configuration not stated)	104% (inactive) and 103% (inactive) and 99.9% (inactive)
O=C(CNS(=O)(=O)Cc1ccccc1)NNc1ccccc1	18% (inactive)
Oc1c(Cl)cc(Cl)c2ccc(Cn3cc(-c4ccc(C(F)(F)F)cc4)nn3)nc12	-24.9% (active)
O=C1/C(=C/c2cccs2)SC(=S)N1CCCN1CCOCC1	90.4% (inactive)
Cc1cc2c(c(=O)o1)C(c1ccc(OC(=O)N3CCOCC3)cc1)C(C#N)=C(N)O2 (configuration not stated)	104% (inactive)
O=[N+]([O-])C1C(c2ccccc2)C12c1ccccc1-c1ccccc12 (configuration not stated)	-30.6% (active)
COc1ccc(-c2coc3c(CO)c(O)ccc3c2=O)cc1	-24.9% (active)
COc1ccc(-c2nn(-c3cccc(Cl)c3)cc2C=C(C#N)C#N)cc1	-36.7% (active)
O=C(Nc1ccc(-n2ccc3c(NC(=O)c4ccccc4)ncnc32)cc1)Nc1cccc(Cl)c1Cl	62.9% (inactive)
